Most compounds without a hit are left out; they make up all but 21% or so of the library.
DT40 TDP1 CPT – qHTS for Inhibitors of human tyrosyl-DNA phosphodiesterase 1 (TDP1): qHTS in cells in presence of CPT. chicken DT40 Tdp1-/-;hTDP1 cells + 20 nM CPT, ATP luminescence, 48 h. AID 686979, 2013. 420,000 compounds, 12% hits. Potency, µM (doses to about 46.2 µM), inactives show top-dose activity change, negative = growth inhibition, usual class: inhibitors; also: potency is read from the fitted curve at half-maximal effect; % is scaled to controls: 0 for no effect and ±100 for the full control effect; nearly all actives have a fitted effect of over 55% in size
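Chicken DT40 Tdp1-/- cells stably complemented with human TDP1 were seeded at 400 cells/well in medium containing 20 nM camptothecin, exposed to pin-transferred compounds, and grown at 37 °C for at least 48 hr. Viability was read as ATP luminescence.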
DRD3 antagonist – qHTS of D3 Dopamine Receptor Antagonist: qHTS | D(3) dopamine receptor (Homo sapiens), P35462 | 360,000 compounds, 2.5% hits | AID 652054, 2013 | D3R cells, DiscoveRx beta-arrestin luminescence, antagonist mode; hits give low values | max response, negative = inhibition, %; in the data active = max response below about -50%; inconclusive = no clear call, values can overlap the other calls; also: % is scaled to controls: 0 for no effect and ±100 for the full control effect
Target sequence (P35462 whole entry, looked up): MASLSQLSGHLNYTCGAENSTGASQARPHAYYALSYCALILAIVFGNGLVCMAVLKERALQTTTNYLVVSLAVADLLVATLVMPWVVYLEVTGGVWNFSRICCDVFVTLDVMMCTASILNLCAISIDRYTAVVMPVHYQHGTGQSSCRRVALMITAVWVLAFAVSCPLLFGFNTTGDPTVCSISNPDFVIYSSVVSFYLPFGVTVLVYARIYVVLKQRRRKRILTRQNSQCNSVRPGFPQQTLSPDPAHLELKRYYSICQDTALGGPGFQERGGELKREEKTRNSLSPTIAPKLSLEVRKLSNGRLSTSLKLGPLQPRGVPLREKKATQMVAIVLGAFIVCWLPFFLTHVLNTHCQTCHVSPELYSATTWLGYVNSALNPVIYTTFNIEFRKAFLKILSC
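Cells expressing the human receptor were seeded at 1500 cells/well, incubated overnight at 37 degrees C in 5% CO2, then exposed to library compounds with dopamine controls for 90 minutes at 37 degrees C before luminescent detection.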
D3 ag – qHTS of D3 Dopamine Receptor Agonist: qHTS; D(3) dopamine receptor (Homo sapiens), P35462; D3R DiscoveRx beta-arrestin cells, luminescence, 90 min; max activation, %; 410,000 compounds, 0.58% hits; in the data active = max activation above about 30%; also: 0% is about no effect
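Cells at 1500/well, incubated overnight, then treated with pinned compounds (dopamine as control) for 90 min at 37 degrees C. DiscoveRx reagent added for 30 - 60 minutes at room temperature; luminescence read.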
ClpP mod – qHTS Assay for Activators of ClpP; ATP-dependent Clp protease proteolytic subunit (Bacillus subtilis (strain 168)), P80244; purified B. subtilis ClpP, FRET peptide cleavage, 20 min; Potency, µM (series often up to 57.5 µM), for inactives: top-dose activity change, negative = active; 340,000 compounds, 1.9% hits; AID 651965, 2013; active = well fitted falling curve with a large enough effect; inconclusive = small, poorly fitted or top-dose-only effect; inactive = no such curve, though single readings can be large or run the other way; also: potency is read from the fitted curve at half-maximal effect; the source files actives as falling curves though it sought activators and does not explain the sign; nearly all actives have a fitted effect of over 65% in size
Target sequence (P80244 whole entry, looked up): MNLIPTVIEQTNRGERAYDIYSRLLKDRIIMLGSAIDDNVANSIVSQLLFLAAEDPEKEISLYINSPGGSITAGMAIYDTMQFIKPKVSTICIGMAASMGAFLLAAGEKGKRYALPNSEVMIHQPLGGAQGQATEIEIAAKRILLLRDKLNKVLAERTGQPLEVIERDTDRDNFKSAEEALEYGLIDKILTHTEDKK
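Purified B. subtilis ClpP, 10 microg/mL final in Tris/HCl pH8 with KCl, BSA, glycerol and Tween-20, cleaved an Abz/nitrotyrosine-quenched decapeptide. Fluorescence (ex 320, em 430) was read at 0 and 20 min at room temperature. Delta was normalized to 5.8 microM ADEP and DMSO/no-enzyme controls.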
IL1B secr inh – qHTS for Inhibitors of Inflammasome Signaling: IL-1-beta AlphaLISA Primary Screen; THP-1 LPS/ATP IL-1B secretion, AlphaLISA, 16 h; hits give low values; activity change, % at 57.5 µM; 360,000 compounds, 4.7% hits; in the data active = activity change below about -50%; inconclusive = mostly about -30% to -49%; also: % is scaled to controls: 0 for no effect and ±100 for the full control effect
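Secreted IL-1B measured by AlphaLISA bead assay after 16 h compound exposure of THP-1 cells; compounds (final up to 57.5 uM) added 1 h before LPS (250 ng/mL) and ATP (1.25 mM) stimulation; lower signal means less secretion.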
TDP1 cell noCPT – qHTS for Inhibitors of human tyrosyl-DNA phosphodiesterase 1 (TDP1): qHTS in cells in absence of CPT; DT40 Tdp1-/- hTDP1 cells, no CPT, ATP luminescence, 48 h; Potency, µM (top dose mostly 46.2 µM), inactives show top-dose activity change, negative = growth inhibition, hits mostly inhibitors; 420,000 compounds, 15% hits; also: potency is read from the fitted curve at half-maximal effect; % is scaled to controls: 0 for no effect and ±100 for the full control effect; nearly all actives have a fitted effect of over 55% in size
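Cells were dispensed at 400 per well, compounds added by pin tool, plates incubated ≥48 hr at 37 °C, then CellTiter-Glo added for 30 min at room temperature before luminescence reading. Line: DT40 Tdp1-/- complemented with hTDP1; camptothecin omitted.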
* hit, by the source's call; ? = inconclusive; nt = no result shown; ! = not confirmed by another sample; [ ] = another dose, or the depositor's remark. Unless noted, calls follow the shape of the dose curve; as a rule, active = well fitted inhibition curve with a large enough effect; inconclusive = small, poorly fitted or top-dose-only effect; inactive = flat fitted curve, though single readings scatter.

SMILES	DT40 TDP1 CPT	DRD3 antagonist	D3 ag	ClpP mod	IL1B secr inh	TDP1 cell noCPT
COc1cccc(Cc2nc3ccccc3nc2SCC(=O)N2CCN(c3ccccc3)CC2)c1	?	nt	10	-1%	nt	23µM*
CN(C)Cc1ccc(F)cc1Sc1ccc(Cl)cc1Cl	?	-28	-16	3%	-14	?
O=C(Cn1c(-c2cscn2)nc2ccccc21)Nc1ccc2ccccc2c1	14µM*	-9	-1	12%	1	?
O=[N+]([O-])c1cc(Cl)cc(/C=N\Nc2ccccn2)c1O	5.2µM*	-106*	-34	1%	126	5.2µM*
CCn1nnnc1SCC(=O)NNC(=O)C1CCCCC1	3%	-80*	-3	-4%	12	1%
Cc1c(Cl)cccc1Nc1nn2c(=O)c3ccc(C(=O)NCCc4ccccc4)cc3nc2s1	8.2µM*	nt	4	258%	nt	5.2µM*
Cc1[nH]n(-c2ccccc2)c(=O)c1C1(C(F)(F)F)C(=O)N(c2ccc(F)cc2)C2=C1C(=O)CC(C)(C)C2 (stereo not drawn)	1%	-71*	0	-2%	23	-2%
Cc1cc(NC(=O)C2CCCN(S(=O)(=O)c3cccc4nsnc34)C2)ccc1Br (stereo not drawn)	10µM*	nt	5	-1%	nt	?
CCc1cc(=O)oc2cc(C)c(CN3CCCC(C)C3)c(O)c12 (stereo not drawn)	?	-28	-24	-3%	18	?
Cc1ccc(CN2CCC(c3nc4ccc(Cl)cc4[nH]3)CC2)cc1	16µM*	-93*	-37	0%	nt	16µM*
COc1ccc(-c2csc(NC(=O)Cc3ccccc3F)n2)cc1OC	?	10	0	nt	-64*	26µM*
COc1cccc(CNC(=O)CCCn2ccc3cc(S(=O)(=O)N4CCCC4)ccc32)c1	?	4	8	0%	1	?
COc1ccc(-c2ccc([C@H]3[C@H]4C=CC[C@@H](C)[C@@H]4C(=O)N3Cc3ccccc3)c(F)c2)cc1	?	?	-34	20µM*	-3	21µM*
COC(=O)c1cccc(Nc2nc(-c3ccncc3)nc3ccccc23)c1	?	6	0	nt	17	?
CC(C)CC(=NNC(=O)c1ccncc1)c1cc(Cl)ccc1O	3.7µM*	3	10	0%	64	2.6µM*
CCCOc1c(OC)cccc1C1CC(=O)Nc2cc3c(cc21)OCO3 (stereo not drawn)	?	-1	-2	?	2	21µM*
CCCOc1ccc(F)cc1-c1cc(C(=O)Nc2ccc(C)c(NS(C)(=O)=O)c2)[nH]n1	16µM*	0	-10	-27%	-11	23µM*
CN1CCN(C2(CNC(=O)c3ccc(C(C)(C)C)cc3)CCCCC2)CC1	?	nt	-12	-4%	nt	16µM*
O=C(Nc1ccc2c(c1)CCC2)c1cnn2c1NC(=C1CC1)C=C2C(F)F	?	nt	nt	-2%	nt	?
CC(=O)c1c(C)[nH]c(C(=O)NCCC2=CCCCC2)c1C	-29%	-57*	2	0%	37	?
O=C(COc1cccc2cccnc12)N/N=C/c1cccn1-c1ccc(F)cc1	?	24	-3	nt	-89*	?
COc1ccc(Nc2nc3ccccc3nc2NS(=O)(=O)c2cccs2)c(OC)c1	-23%	-101*	-15	-2%	0	-18%
COc1ccc(/C=N/NC(=O)c2cc(-c3cccnc3)nc3ccccc23)c(OC)c1	?	0	4	nt	27	4.6µM*
Cc1nnc(NC(=O)c2ccc(S(=O)(=O)N3CC(C)OC(C)C3)cc2)o1 (stereo not drawn)	-10%	6	-3	-1%	6	-23%
COc1ccc(CNc2ncnc3nc[nH]c23)cc1	14µM*	nt	nt	1%	nt	14µM*!
SMILES	DT40 TDP1 CPT	DRD3 antagonist	D3 ag	ClpP mod	IL1B secr inh	TDP1 cell noCPT
c1cncc(OC2CCN(Cc3ccc4c(c3)CN(Cc3nc5ccccc5s3)CCO4)CC2)c1	5%[9.04 µM]	nt	nt	nt	nt	-13%
N#C/C(=C/c1ccc(CNC(=O)C(=O)Nc2cc(Cl)cc(Cl)c2)o1)C(=O)NCc1cccnc1	?	-28	1	-11%	10	?
Cc1cccc(N2CCN(C(=O)c3nn(C)c4c3CS(=O)(=O)c3ccccc3-4)CC2C)c1 (stereo not drawn)	23µM*	10	-9	-3%	-21	18µM*
COc1cccc(Cn2c(=O)n(-c3cccc(Cl)c3)c(=O)c3c4c(sc32)CN(C(C)=O)CC4)c1	?	nt	-4	-2%	nt	18µM*
CCOc1ccc(NS(=O)(=O)c2ccc(OCC)c3ncccc23)cc1	11µM*	18	17	-1%	29	10µM*
COc1ccccc1C(=O)OCCc1ccccc1	1%	-6	-6	nt	-8	-7%
CC(/C=N/NC(=O)c1cc(-c2cccnc2)nc2c1c(C)nn2-c1ccccc1)=C\c1ccccc1	18µM*	35	-3	?	0	13µM*
C=CCn1c(SCC(=O)N(CC)C2CCS(=O)(=O)C2)nc2scc(-c3ccccc3)c2c1=O (stereo not drawn)	?	-2	-3	-2%	-26	?
CC(=O)c1ccc(OC2(C)CCN(CCOc3ccc(C)cc3)C2)cc1 (stereo not drawn)	16µM*	-18	48*	-7%	-12	5.8µM*

From PubChem
